Here are results for nine compounds from PubChem BioAssay (NCI).

Compounds without any hit were thinned out: in the full panel of roughly 79,000, 15% have a hit. A number with no mark means an inactive call. Active and inactive are the calls of the source. Cut-off read from the data, not from the text of the source: active = growth inhibition above about 70%; inactive = the rest.

Assay [1] is described as follows: NCI Yeast Anticancer Drug Screen. Data for the rad50 strain (AID 155).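 Note: 0% = growth of vehicle-only cultures of the same strain.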 The following applies: S. cerevisiae rad50 strain growth inhibition, stronger effect = higher value. In outline: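 Genetically altered yeast (DNA repair pathway); compound treatment; growth inhibition vs vehicle ctrl.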
A short description of assay [2]: NCI Yeast Anticancer Drug Screen. Data for the mec2-1 strain (AID 157). The following applies: S. cerevisiae mec2-1 strain, stronger effect = higher value. In outline:
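mec2-1 yeast strain, carrying an alteration in DNA damage repair or cell cycle control, was exposed to compounds; growth inhibition was measured relative to vehicle-treated controls.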

The nature of assay [3]: NCI Yeast Anticancer Drug Screen. Data for the sgs1 mgt1 strain (AID 161).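 Note: 0% = growth of cultures given vehicle only.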 The following applies: S. cerevisiae sgs1 mgt1 strain, stronger effect = higher value. The procedure, abridged:
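Percent growth inhibition was derived by comparing compound-exposed mutant yeast with vehicle-exposed cultures. The strain carries alterations in DNA damage repair.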

Assay [4] can be described thus: NCI Yeast Anticancer Drug Screen. Data for the cln2 rad14 strain (AID 165).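 Note: 0% = growth equal to vehicle treated cultures.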 The following applies: S. cerevisiae cln2 rad14 strain, stronger effect = higher value. In outline: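 Yeast carrying cln2 and rad14 alterations (cell cycle control and DNA damage repair) were exposed to compounds. Growth inhibition was measured against vehicle-treated controls.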
Assay [5] can be described thus: NCI Yeast Anticancer Drug Screen. Data for the bub3 strain (AID 167). The following applies: S. cerevisiae bub3 mutant strain, stronger effect = higher value. In outline:
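Yeast carrying a defined mutation is treated with each compound, and growth is compared with that of vehicle-exposed cells to give inhibition.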

Assay [6] is described as follows: NCI Yeast Anticancer Drug Screen. Data for the mlh1 rad18 strain (AID 175). The following applies: S. cerevisiae mlh1 rad18 strain growth inhibition, stronger effect = higher value. The procedure, abridged: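 Growth inhibition of the yeast strain was measured after compound exposure and expressed relative to vehicle-treated controls. The strain carries defined defects in DNA damage repair.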

[7] abbreviates: at 5.0 µM (retest, dose inferred, filed as 0.5).
Setting [8] is: at 50.0 µM (retest, dose inferred, filed as 5.0).

With `CC1=NC2=NC(CCCC(=O)OCc3ccc(Cl)c(Cl)c3)=NC3=CC=CC(=N1)N32`, the growth inhibition in assay [1] (setting [7]) is 9%; in assay [1] (setting [8]) it was 54%; in assay [1] (at 50.0 µM), 61.1%; in assay [2] (setting [7]), 17%; in assay [2] (setting [8]), 52%; in assay [2] (at 50.0 µM), 31.1%. Besides, the growth inhibition was 5% in assay [3] (setting [7]); 60% in assay [3] (setting [8]); 67.7% in assay [3] (at 50.0 µM); 6% in assay [4] (setting [7]); 46% in assay [4] (setting [8]); 41% in assay [4] (at 50.0 µM). In addition, the growth inhibition in assay [5] (setting [7]) is 1%; in assay [5] (setting [8]) it was 38%; in assay [5] (at 50.0 µM), 7.65%; in assay [6] (setting [7]), 5%; in assay [6] (setting [8]), 58%; in assay [6] (at 50.0 µM) it was 63.1%.
For `CCC(C(=O)C(C)C(O)C(C)CCc1ccc(C)c(O)c1C(=O)O)C1OC(CC)(C2CCC(O)(CC)C(C)O2)CC1C` (configuration not stated), the growth inhibition in assay [1] (setting [7]) was 28%; in assay [1] (setting [8]) it was 96% (active); in assay [1] (at 50.0 µM), 88.2% (active); in assay [2] (setting [7]), 56%; in assay [2] (setting [8]) it was 98% (active); in assay [2] (at 50.0 µM), 90.7% (active). The growth inhibition in assay [3] (setting [7]) is 40%; in assay [3] (setting [8]), 97% (active); in assay [3] (at 50.0 µM), 90% (active); in assay [4] (setting [7]) it was 73% (active); in assay [4] (setting [8]) it was 98% (active); in assay [4] (at 50.0 µM) it was 89.2% (active). Also, the growth inhibition in assay [5] (setting [7]) was 64%; in assay [5] (setting [8]) it was 98% (active); in assay [5] (at 50.0 µM) it was 88.7% (active); in assay [6] (setting [7]), 28%; in assay [6] (setting [8]), 97% (active); in assay [6] (at 50.0 µM) it was 88.2% (active).
For `CN(C(=S)c1ccccc1)c1ccccc1`, the growth inhibition in assay [1] (setting [7]) was -166%; in assay [1] (setting [8]), -132%; in assay [1] (at 50.0 µM), 97.4% (active); in assay [2] (setting [7]) it was -45%; in assay [2] (setting [8]), -56%; in assay [2] (at 50.0 µM), 82% (active). Also, the growth inhibition in assay [3] (setting [7]) was -63%; in assay [3] (setting [8]), -61%; in assay [3] (at 50.0 µM), 69.2%; in assay [4] (setting [7]) it was -61%; in assay [4] (setting [8]), -65%; in assay [4] (at 50.0 µM), 58.7%. The growth inhibition is -81% in assay [5] (setting [7]); -80% in assay [5] (setting [8]); 96.6% (active) in assay [5] (at 50.0 µM); -150% in assay [6] (setting [7]); -131% in assay [6] (setting [8]); 91.7% (active) in assay [6] (at 50.0 µM).
With `CN(C)CC1CC/C(=C\c2ccc(O)cc2)C1=O` (configuration not stated), the growth inhibition in assay [1] (setting [7]) is 11%; in assay [1] (setting [8]), 78% (active); in assay [1] (at 50.0 µM), 89.2% (active); in assay [2] (setting [7]) it was -19%; in assay [2] (setting [8]), 98% (active); in assay [2] (at 50.0 µM) it was 93.7% (active). Further, the growth inhibition in assay [3] (setting [7]) is -4%; in assay [3] (setting [8]), 98% (active); in assay [3] (at 50.0 µM) it was 91.6% (active); in assay [4] (setting [7]), 24%; in assay [4] (setting [8]), 53%; in assay [4] (at 50.0 µM), 77.6% (active). The growth inhibition was -26% in assay [5] (setting [7]); 97% (active) in assay [5] (setting [8]); 91.9% (active) in assay [5] (at 50.0 µM); 19% in assay [6] (setting [7]); 92% (active) in assay [6] (setting [8]); 90.6% (active) in assay [6] (at 50.0 µM).
`O=C(CNC(=O)C(CSCc1ccccc1)NC(=O)OCc1ccccc1)Oc1c(Cl)c(Cl)c(Cl)c(Cl)c1Cl` (configuration not stated): the growth inhibition in assay [1] (setting [7]) is 10%; in assay [1] (setting [8]), 34%; in assay [1] (at 50.0 µM), 46.9%; in assay [2] (setting [7]), 8%; in assay [2] (setting [8]) it was 30%; in assay [2] (at 50.0 µM), 61.9%. Further, the growth inhibition in assay [3] (setting [7]) is 2%; in assay [3] (setting [8]), 30%; in assay [3] (at 50.0 µM) it was 68.8%; in assay [4] (setting [7]) it was 3%; in assay [4] (setting [8]), 20%; in assay [4] (at 50.0 µM) it was 25.6%. The growth inhibition in assay [5] (setting [7]) is -4%; in assay [5] (setting [8]), 13%; in assay [5] (at 50.0 µM), 15.9%; in assay [6] (setting [7]), 9%; in assay [6] (setting [8]) it was 51%; in assay [6] (at 50.0 µM), 66.4%.
Consider `N#CC1C=C(Cl)c2ccc(Cl)cc2N1C(=O)c1ccccc1` (configuration not stated), for which the growth inhibition in assay [1] (setting [7]) is 2%; in assay [1] (setting [8]) it was 96% (active); in assay [1] (at 50.0 µM), 98.8% (active); in assay [2] (setting [7]), 17%; in assay [2] (setting [8]) it was 99% (active); in assay [2] (at 50.0 µM), 99.2% (active). Further, the growth inhibition is 3% in assay [3] (setting [7]); 99% (active) in assay [3] (setting [8]); 99.3% (active) in assay [3] (at 50.0 µM); 2% in assay [4] (setting [7]); 99% (active) in assay [4] (setting [8]); 99.4% (active) in assay [4] (at 50.0 µM). For the same compound, the growth inhibition in assay [5] (setting [7]) was 0%; in assay [5] (setting [8]), 98% (active); in assay [5] (at 50.0 µM), 98.3% (active); in assay [6] (setting [7]) it was 23%; in assay [6] (setting [8]), 99% (active); in assay [6] (at 50.0 µM), 99.2% (active).
Consider `O=[N+]([O-])c1ccc(-c2nc3ccc(F)cc3[nH]2)o1`, for which the growth inhibition in assay [1] (setting [7]) was 73% (active); in assay [1] (setting [8]), 99% (active); in assay [1] (at 50.0 µM), 99.6% (active); in assay [2] (setting [7]), 90% (active); in assay [2] (setting [8]), 99% (active); in assay [2] (at 50.0 µM) it was 99.8% (active). The growth inhibition in assay [3] (setting [7]) was 86% (active); in assay [3] (setting [8]) it was 100% (active); in assay [3] (at 50.0 µM), 99.7% (active); in assay [4] (setting [7]) it was 34%; in assay [4] (setting [8]), 98% (active); in assay [4] (at 50.0 µM), 98.5% (active). The growth inhibition in assay [5] (setting [7]) was 70% (active); in assay [5] (setting [8]), 100% (active); in assay [5] (at 50.0 µM), 99.7% (active); in assay [6] (setting [7]) it was 94% (active); in assay [6] (setting [8]), 99% (active); in assay [6] (at 50.0 µM), 99.7% (active).
In the case of `C[CH2][Ge]([CH2]C)([CH2]C)[O]C(=O)C([O][Ge]([CH2]C)([CH2]C)[CH2]C)c1ccccc1` (configuration not stated), the growth inhibition is 15% in assay [1] (setting [7]); 15% in assay [1] (setting [8]); 91.2% (active) in assay [1] (at 50.0 µM); 6% in assay [2] (setting [7]); 6% in assay [2] (setting [8]); 93% (active) in assay [2] (at 50.0 µM). Further, the growth inhibition in assay [3] (setting [7]) was 13%; in assay [3] (setting [8]), 13%; in assay [3] (at 50.0 µM), 91.3% (active); in assay [4] (setting [7]), 15%; in assay [4] (setting [8]) it was 15%; in assay [4] (at 50.0 µM), 89.5% (active). The growth inhibition in assay [5] (setting [7]) was 5%; in assay [5] (setting [8]) it was 5%; in assay [5] (at 50.0 µM) it was 90.6% (active); in assay [6] (setting [7]), 23%; in assay [6] (setting [8]), 23%; in assay [6] (at 50.0 µM), 89.5% (active).
As for `O=C(NNS(=O)(=O)c1ccccc1)Nc1ccccc1`, the growth inhibition in assay [1] (setting [7]) was -21%; in assay [1] (setting [8]) it was -15%; in assay [1] (at 50.0 µM), -13.4%; in assay [2] (setting [7]), 17%; in assay [2] (setting [8]), -11%; in assay [2] (at 50.0 µM) it was 5.85%. The growth inhibition in assay [3] (setting [7]) was -3%; in assay [3] (setting [8]) it was 6%; in assay [3] (at 50.0 µM) it was 7.45%; in assay [4] (setting [7]), -1%; in assay [4] (setting [8]) it was 4%; in assay [4] (at 50.0 µM), 3.8%. Further, the growth inhibition in assay [5] (setting [7]) is 2%; in assay [5] (setting [8]), 1%; in assay [5] (at 50.0 µM) it was 7.2%; in assay [6] (setting [7]), 4%; in assay [6] (setting [8]) it was 15%; in assay [6] (at 50.0 µM), -5.3%.
